Measurements: PubChem BioAssay (NCI)
The panel holds about 79,000 compounds, 15% with a hit somewhere; the sample as a whole holds those more often. Active and inactive are the calls of the source. No stated cut-off is given here; in the data, active means growth inhibition above about 70%; inactive means the rest.

How the values were obtained:
[1] = NCI Yeast Anticancer Drug Screen. Data for the rad52 strain (AID 147);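 further: 0% = growth of vehicle-treated control cultures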; details: S. cerevisiae rad52 mutant growth inhibition, stronger effect = higher value
Summary of the method: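 Measured: yeast growth inhibition. System: strain with a defined DNA damage repair alteration. Reference: vehicle-treated control cultures.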

[2] = NCI Yeast Anticancer Drug Screen. Data for the wt1 strain (AID 149);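 further: 0% = growth of vehicle-treated wt1 cultures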; details: S. cerevisiae wt1 strain (SPY 50644) growth inhibition, stronger effect = higher value
Summary of the method: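 The wt1 strain was treated with compounds, and growth was compared with vehicle-treated cultures to give inhibition.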

[3] = NCI Yeast Anticancer Drug Screen. Data for the rad50EPP+ strain (AID 151);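 further: 0% = growth of vehicle-treated control cultures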; details: S. cerevisiae rad50 mutant strain, stronger effect = higher value
Summary of the method: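 One strain with a rad50 alteration (rad50EPP+) was compound-treated, its growth then compared to that of vehicle controls.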

[4] = NCI Yeast Anticancer Drug Screen. Data for the mgt1 strain (AID 153); details: S. cerevisiae mgt1 mutant growth inhibition, stronger effect = higher value
Summary of the method: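 After exposure of the mgt1 yeast mutant to compound, growth was measured and reported as inhibition compared with vehicle controls.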

[5] = NCI Yeast Anticancer Drug Screen. Data for the rad50 strain (AID 155);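 further: 0% = growth of vehicle-only cultures of the same strain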; details: S. cerevisiae rad50 strain growth inhibition, stronger effect = higher value
Summary of the method: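 Cells are treated with compound, grown, and their growth is then scored against vehicle-only cultures of the same repair-deficient yeast strain.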

[6] = NCI Yeast Anticancer Drug Screen. Data for the mec2-1 strain (AID 157); details: S. cerevisiae mec2-1 strain, stronger effect = higher value
Summary of the method: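 Test agents were screened against the mec2-1 yeast strain, with defined DNA repair or cell cycle alteration. Growth was scored as inhibition against vehicle-only controls.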

[7] = NCI Yeast Anticancer Drug Screen. Data for the rad14 strain (AID 159);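 further: 0% = growth of vehicle-treated control cultures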; details: S. cerevisiae rad14 strain growth inhibition, stronger effect = higher value
Summary of the method: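 Readout: yeast growth inhibition, referenced to vehicle-only cultures. Strain bears a defined alteration in DNA damage repair.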

[8] = NCI Yeast Anticancer Drug Screen. Data for the sgs1 mgt1 strain (AID 161);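 further: 0% = growth of cultures given vehicle only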; details: S. cerevisiae sgs1 mgt1 strain, stronger effect = higher value
Summary of the method: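 Read-out: growth inhibition vs vehicle controls. Cells: mutant yeast strain deficient in DNA damage repair.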

[9] = NCI Yeast Anticancer Drug Screen. Data for the CLN2oe strain (AID 163);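 further: 0% = growth of vehicle-only control cultures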; details: S. cerevisiae CLN2oe strain, stronger effect = higher value
Summary of the method: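 Here, growth inhibition in a cell-cycle-altered yeast strain after compound exposure was quantified against vehicle control growth.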

[10] = NCI Yeast Anticancer Drug Screen. Data for the cln2 rad14 strain (AID 165);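 further: 0% = growth equal to vehicle treated cultures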; details: S. cerevisiae cln2 rad14 strain, stronger effect = higher value
Summary of the method: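 Growth of compound-exposed yeast (cln2 rad14 genotype) measured and expressed as inhibition relative to vehicle.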

[11] = NCI Yeast Anticancer Drug Screen. Data for the bub3 strain (AID 167); details: S. cerevisiae bub3 mutant strain, stronger effect = higher value
Summary of the method: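 Part of a panel of yeast mutants defective in DNA damage repair or cell cycle regulation. Each strain is grown with compound, and inhibition is calculated relative to solvent-treated cultures.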

[12] = NCI Yeast Anticancer Drug Screen. Data for the wt2 strain (AID 169);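 further: 0% = growth of vehicle-treated yeast cultures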; details: S. cerevisiae wt2 strain growth inhibition, stronger effect = higher value
Summary of the method: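 Genetically defined yeast strains from a DNA-repair/cell-cycle panel were used. Compound-exposed yeast growth was measured, and the inhibition was calculated relative to vehicle treatment.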

[13] = NCI Yeast Anticancer Drug Screen. Data for the mlh1 strain (AID 171);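 further: 0% = growth of vehicle-treated control cultures of the same strain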; details: S. cerevisiae mlh1 strain growth inhibition, stronger effect = higher value
Summary of the method: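 Here the genetically defined yeast mutant is grown with each compound, and the extent to which its growth falls below that of vehicle-exposed cells is reported.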

[14] = NCI Yeast Anticancer Drug Screen. Data for the sgs1 strain (AID 173);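 further: 0% = growth of vehicle-only control cultures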; details: S. cerevisiae sgs1 mutant, stronger effect = higher value
Summary of the method: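 Relative growth inhibition, referenced to vehicle, was determined in a yeast strain with a defined alteration affecting DNA damage repair or cell cycle control after compound exposure.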

[15] = NCI Yeast Anticancer Drug Screen. Data for the mlh1 rad18 strain (AID 175); details: S. cerevisiae mlh1 rad18 strain growth inhibition, stronger effect = higher value
Summary of the method: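 In this whole-cell yeast screen, a strain with altered DNA damage repair is challenged with compound, and its growth is measured against matched vehicle-treated controls.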

[16] = NCI Yeast Anticancer Drug Screen. Data for the rad18 strain (AID 177); details: S. cerevisiae rad18 mutant growth inhibition, stronger effect = higher value
Summary of the method: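 Screen uses a yeast strain with a defined lesion in DNA damage repair; compound effect is read as loss of growth compared to untreated vehicle cultures.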

[17] = at 5.0 µM (retest, dose inferred, filed as 0.5)
[18] = at 50.0 µM (retest, dose inferred, filed as 5.0)

Measured: growth inhibition

CCOC(=O)C1=C(C)NC(C)=C(C(=O)OCCNC(=O)c2ccc(N=[N+]=[N-])cc2)C1c1ccccc1C(F)(F)F (stereo unspecified)
inactive: [1]; at 1.2 µM 4% | [1]; at 3.7 µM 4% | [1]; at 11.0 µM 13% | [1]; at 33.0 µM 24% | [1]; at 100.0 µM 39% | [2]; at 1.2 µM 1% | [2]; at 3.7 µM 0% | [2]; at 11.0 µM -2% | [2]; at 33.0 µM 2% | [2]; at 100.0 µM 21% | [3]; at 1.2 µM -1% | [3]; at 3.7 µM 0% | [3]; at 11.0 µM 1% | [3]; at 33.0 µM 3% | [3]; at 100.0 µM -11% | [4]; at 1.2 µM -2% | [4]; at 3.7 µM -3% | [4]; at 11.0 µM -2% | [4]; at 33.0 µM 12% | [4]; at 100.0 µM 24% | [5]; at 1.2 µM 1% | [5]; at 3.7 µM -1% | [5]; [17] 3% | [5]; at 11.0 µM 17% | [5]; at 33.0 µM 39% | [5]; [18] 18% | [5]; at 50.0 µM 40.1% | [5]; at 100.0 µM 41% | [6]; at 1.2 µM 1% | [6]; at 3.7 µM 4% | [6]; [17] 1% | [6]; at 11.0 µM -2% | [6]; at 33.0 µM 13% | [6]; [18] -46% | [6]; at 50.0 µM 53.3% | [6]; at 100.0 µM 47% | [7]; at 1.2 µM 0% | [7]; at 3.7 µM -4% | [7]; at 11.0 µM 3% | [7]; at 33.0 µM 8% | [7]; at 100.0 µM 22% | [8]; [17] 5% | [8]; [18] 51% | [8]; at 50.0 µM 9.9% | [9]; at 1.2 µM -3% | [9]; at 3.7 µM -2% | [9]; at 11.0 µM -2% | [9]; at 33.0 µM 25% | [9]; at 100.0 µM 53% | [10]; [17] 4% | [10]; [18] 19% | [10]; at 50.0 µM 2.85% | [11]; at 1.2 µM -8% | [11]; at 3.7 µM -7% | [11]; [17] -42% | [11]; at 11.0 µM -5% | [11]; at 33.0 µM 4% | [11]; [18] 29% | [11]; at 50.0 µM 57.4% | [11]; at 100.0 µM 31% | [12]; at 1.2 µM 0% | [12]; at 3.7 µM -2% | [12]; at 11.0 µM 0% | [12]; at 33.0 µM 5% | [12]; at 100.0 µM 19% | [13]; at 1.2 µM 6% | [13]; at 3.7 µM -5% | [13]; at 11.0 µM -1% | [13]; at 33.0 µM 9% | [13]; at 100.0 µM 28% | [14]; at 1.2 µM 1% | [14]; at 3.7 µM -2% | [14]; at 11.0 µM 1% | [14]; at 33.0 µM 32% | [14]; at 100.0 µM 65% | [15]; [17] 2% | [15]; [18] 43% | [15]; at 50.0 µM 32.5% | [16]; at 1.2 µM 3% | [16]; at 3.7 µM -4% | [16]; at 11.0 µM 4% | [16]; at 33.0 µM 8% | [16]; at 100.0 µM 23%

Cn1c(=O)c2c(nc(N)n2C2OC(CO)C(O)C2O)n(C)c1=O (stereo unspecified)
active: [5]; at 50.0 µM 87.4% | [6]; at 50.0 µM 92% | [8]; at 50.0 µM 85.3% | [10]; at 50.0 µM 88.6% | [11]; at 50.0 µM 89% | [15]; at 50.0 µM 83.8%
inactive: [1]; at 1.2 µM -2% | [1]; at 3.7 µM -1% | [1]; at 11.0 µM -4% | [1]; at 33.0 µM -4% | [1]; at 100.0 µM 0% | [2]; at 1.2 µM -1% | [2]; at 3.7 µM -1% | [2]; at 11.0 µM -2% | [2]; at 33.0 µM -2% | [2]; at 100.0 µM 1% | [3]; at 1.2 µM -1% | [3]; at 3.7 µM 1% | [3]; at 11.0 µM 1% | [3]; at 33.0 µM -1% | [3]; at 100.0 µM 2% | [4]; at 1.2 µM -1% | [4]; at 3.7 µM -2% | [4]; at 11.0 µM 7% | [4]; at 33.0 µM -7% | [4]; at 100.0 µM 0% | [5]; at 1.2 µM -2% | [5]; at 3.7 µM 0% | [5]; [17] 17% | [5]; at 11.0 µM -11% | [5]; at 33.0 µM -1% | [5]; [18] 22% | [5]; at 100.0 µM 1% | [6]; at 1.2 µM 0% | [6]; at 3.7 µM 1% | [6]; [17] -2% | [6]; at 11.0 µM 1% | [6]; at 33.0 µM -3% | [6]; [18] -19% | [6]; at 100.0 µM -2% | [7]; at 1.2 µM -4% | [7]; at 3.7 µM -4% | [7]; at 11.0 µM -6% | [7]; at 33.0 µM -7% | [7]; at 100.0 µM 0% | [8]; [17] -17% | [8]; [18] 20% | [9]; at 1.2 µM 1% | [9]; at 3.7 µM -3% | [9]; at 11.0 µM 3% | [9]; at 33.0 µM 3% | [9]; at 100.0 µM 10% | [10]; [17] -9% | [10]; [18] 50% | [11]; at 1.2 µM 0% | [11]; at 3.7 µM 3% | [11]; [17] -19% | [11]; at 11.0 µM 12% | [11]; at 33.0 µM 15% | [11]; [18] 18% | [11]; at 100.0 µM 15% | [12]; at 1.2 µM -4% | [12]; at 3.7 µM -4% | [12]; at 11.0 µM -4% | [12]; at 33.0 µM -2% | [12]; at 100.0 µM 0% | [13]; at 1.2 µM -1% | [13]; at 3.7 µM -7% | [13]; at 11.0 µM -1% | [13]; at 33.0 µM 3% | [13]; at 100.0 µM -1% | [14]; at 1.2 µM -1% | [14]; at 3.7 µM -1% | [14]; at 11.0 µM -1% | [14]; at 33.0 µM -2% | [14]; at 100.0 µM 1% | [15]; [17] 2% | [15]; [18] 37% | [16]; at 1.2 µM -1% | [16]; at 3.7 µM 2% | [16]; at 11.0 µM -1% | [16]; at 33.0 µM -2% | [16]; at 100.0 µM -2%
